Activity calls are given as the source filed them.
Columns and labels:
[1] = binders of probe aFSTL3 on microarray, primary screen, stem cell growth factor project, biochemical, small-molecule microarray, fluorescence 635/667 (AID 1064); details: higher = more signal;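 note: measures binding of the biotinylated anti-FSTL3 antibody to printed compounds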
[2] = binders from COS7 lysate, DM2A8 probe, primary screen, torsin A project, cell lysate, small-molecule microarray, fluorescence 635/667 (AID 1065); details: higher = more signal, COS7 lysate expressing mutant human TOR1A
[3] = binders of probe aFGF2 on microarray, primary screen, stem cell growth factor project, biochemical, small-molecule microarray, fluorescence 635/667 (AID 1067); details: higher = more signal;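 note: measures binding of biotinylated aFGF2 protein to printed compounds on slides; z-score merges feature fluorescence and signal-to-noise across triplicate slides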
[4] = binders of probe aFGF10 on microarray, primary screen, stem cell growth factor project, biochemical, small-molecule microarray, fluorescence 635/667 (AID 1071); details: higher = more signal;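 note: score merges 667 nm spot intensity and signal to noise from triplicate slides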
[5] = biological target: Neurogenic locus notch homolog protein 2 (Homo sapiens) (UniProt Q04721); test: Notch2 binders on small-molecule microarrays, primary screen, biochemical, small-molecule microarray, 635 nm fluorescence, stem cell growth factors (AID 1073); details: Notch2 binding, higher = more signal
[6] = biological target: Pro-neuregulin-1, membrane-bound isoform (Homo sapiens) (UniProt Q02297); test: NRG1 binders on small-molecule microarrays, primary screen, psychiatric disease protein project, biochemical, small-molecule microarray, fluorescence 635/667 (AID 1075); details: NRG1 binding, 635 nm fluorescence, higher = more signal;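 note: score combines 667 nm spot fluorescence with signal to noise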
[7] = test system: Neuregulin-1 EGF-like domain; test: binders of neuregulin-1 EGF-like domain, primary screen, biochemical, small-molecule microarray, 635 nm fluorescence (AID 1081); details: small-molecule microarray binding, higher = more signal;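 note: binding of the protein to compounds printed on small-molecule microarray slides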
[8] = FRG1 promoter luciferase signal modulators, primary screen, FRG1 inhibition for FSHD, cell-based, C2C12 myotubes, firefly/Renilla luciferase, luminescence (AID 1084); details: higher = more signal, called active from +8 up or from −8 down
[9] = binders of probe aFST on microarray, primary screen, stem cell growth factor project, biochemical, small-molecule microarray, fluorescence 635/667 (AID 1086); details: higher = more signal;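 note: score merges 667 nm fluorescence with signal-to-noise of each printed compound spot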
[10] = binders of probe aHhip on microarray, primary screen, stem cell growth factor project, biochemical, small-molecule microarray, fluorescence 635/667 (AID 1087); details: higher = more signal;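 note: score merges spot fluorescence at 667nm with spot signal to noise ratio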

Sequence of Neurogenic locus notch homolog protein 2 (Homo sapiens) (Q04721 whole entry, looked up, canonical isoform): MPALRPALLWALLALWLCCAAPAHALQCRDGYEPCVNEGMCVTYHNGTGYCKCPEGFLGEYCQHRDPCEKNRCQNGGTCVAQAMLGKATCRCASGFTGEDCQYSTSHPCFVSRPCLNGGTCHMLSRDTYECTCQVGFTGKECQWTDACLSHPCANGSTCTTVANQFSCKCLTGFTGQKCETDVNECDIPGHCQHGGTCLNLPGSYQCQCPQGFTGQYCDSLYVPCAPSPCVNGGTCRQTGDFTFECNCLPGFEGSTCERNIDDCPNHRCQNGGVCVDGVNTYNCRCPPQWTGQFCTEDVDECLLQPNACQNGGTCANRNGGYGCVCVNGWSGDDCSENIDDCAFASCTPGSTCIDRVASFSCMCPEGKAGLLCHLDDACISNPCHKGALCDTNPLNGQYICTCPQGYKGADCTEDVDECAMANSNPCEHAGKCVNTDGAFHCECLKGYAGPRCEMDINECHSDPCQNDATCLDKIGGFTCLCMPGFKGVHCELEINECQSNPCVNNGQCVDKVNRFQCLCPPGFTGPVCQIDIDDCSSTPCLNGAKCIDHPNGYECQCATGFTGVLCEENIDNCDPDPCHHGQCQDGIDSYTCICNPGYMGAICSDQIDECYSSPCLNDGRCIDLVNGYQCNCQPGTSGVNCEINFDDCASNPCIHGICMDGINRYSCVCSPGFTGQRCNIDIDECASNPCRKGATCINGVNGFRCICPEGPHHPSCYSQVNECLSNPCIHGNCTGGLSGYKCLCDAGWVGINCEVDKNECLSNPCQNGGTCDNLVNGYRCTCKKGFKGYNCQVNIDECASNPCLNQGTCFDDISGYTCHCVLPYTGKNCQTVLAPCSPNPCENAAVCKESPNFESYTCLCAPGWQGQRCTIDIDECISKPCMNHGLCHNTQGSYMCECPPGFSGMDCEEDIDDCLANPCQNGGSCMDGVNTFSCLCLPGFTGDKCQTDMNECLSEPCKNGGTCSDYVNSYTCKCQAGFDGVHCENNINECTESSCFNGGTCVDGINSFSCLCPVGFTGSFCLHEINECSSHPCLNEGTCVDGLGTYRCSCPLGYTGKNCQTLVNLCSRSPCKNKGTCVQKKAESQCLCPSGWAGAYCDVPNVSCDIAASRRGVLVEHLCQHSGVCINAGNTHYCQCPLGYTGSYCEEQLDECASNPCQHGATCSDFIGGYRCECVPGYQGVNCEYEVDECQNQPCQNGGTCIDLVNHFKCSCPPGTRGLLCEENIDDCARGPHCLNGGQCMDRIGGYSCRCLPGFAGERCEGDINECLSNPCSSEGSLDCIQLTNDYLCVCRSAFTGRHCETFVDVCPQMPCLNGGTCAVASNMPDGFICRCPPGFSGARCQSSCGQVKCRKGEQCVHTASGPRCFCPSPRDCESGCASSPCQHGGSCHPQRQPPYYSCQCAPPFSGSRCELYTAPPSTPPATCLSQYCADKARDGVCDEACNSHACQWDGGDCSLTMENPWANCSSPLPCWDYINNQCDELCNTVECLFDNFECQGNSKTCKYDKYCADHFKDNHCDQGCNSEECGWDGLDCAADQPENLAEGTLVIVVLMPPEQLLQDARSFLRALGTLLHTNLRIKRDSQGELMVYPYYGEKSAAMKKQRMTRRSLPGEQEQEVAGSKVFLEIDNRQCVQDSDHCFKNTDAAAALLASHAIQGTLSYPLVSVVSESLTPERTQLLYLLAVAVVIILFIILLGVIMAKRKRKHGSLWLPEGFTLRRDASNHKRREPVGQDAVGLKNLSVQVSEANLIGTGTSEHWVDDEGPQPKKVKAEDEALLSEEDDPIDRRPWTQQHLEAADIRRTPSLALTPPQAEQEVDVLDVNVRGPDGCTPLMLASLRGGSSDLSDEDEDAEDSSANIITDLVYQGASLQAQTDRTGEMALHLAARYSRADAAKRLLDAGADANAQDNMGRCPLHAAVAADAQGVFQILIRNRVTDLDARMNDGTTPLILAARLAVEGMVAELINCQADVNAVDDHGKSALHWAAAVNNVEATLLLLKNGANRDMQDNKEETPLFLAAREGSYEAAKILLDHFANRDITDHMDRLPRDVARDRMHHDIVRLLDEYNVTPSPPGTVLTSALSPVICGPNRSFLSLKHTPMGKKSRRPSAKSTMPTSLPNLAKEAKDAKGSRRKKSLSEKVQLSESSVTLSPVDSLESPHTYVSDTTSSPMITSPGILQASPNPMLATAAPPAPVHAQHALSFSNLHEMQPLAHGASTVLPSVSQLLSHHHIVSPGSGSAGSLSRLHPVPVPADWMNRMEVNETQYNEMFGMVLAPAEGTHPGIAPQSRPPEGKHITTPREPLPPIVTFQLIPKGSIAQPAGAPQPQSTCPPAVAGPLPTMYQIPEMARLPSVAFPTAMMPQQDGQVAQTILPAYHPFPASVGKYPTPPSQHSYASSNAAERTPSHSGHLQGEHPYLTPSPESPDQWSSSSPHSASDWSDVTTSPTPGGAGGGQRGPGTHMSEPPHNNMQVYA
Sequence of Pro-neuregulin-1, membrane-bound isoform (Homo sapiens) (Q02297 whole entry, looked up, the tested form may be a part, canonical isoform): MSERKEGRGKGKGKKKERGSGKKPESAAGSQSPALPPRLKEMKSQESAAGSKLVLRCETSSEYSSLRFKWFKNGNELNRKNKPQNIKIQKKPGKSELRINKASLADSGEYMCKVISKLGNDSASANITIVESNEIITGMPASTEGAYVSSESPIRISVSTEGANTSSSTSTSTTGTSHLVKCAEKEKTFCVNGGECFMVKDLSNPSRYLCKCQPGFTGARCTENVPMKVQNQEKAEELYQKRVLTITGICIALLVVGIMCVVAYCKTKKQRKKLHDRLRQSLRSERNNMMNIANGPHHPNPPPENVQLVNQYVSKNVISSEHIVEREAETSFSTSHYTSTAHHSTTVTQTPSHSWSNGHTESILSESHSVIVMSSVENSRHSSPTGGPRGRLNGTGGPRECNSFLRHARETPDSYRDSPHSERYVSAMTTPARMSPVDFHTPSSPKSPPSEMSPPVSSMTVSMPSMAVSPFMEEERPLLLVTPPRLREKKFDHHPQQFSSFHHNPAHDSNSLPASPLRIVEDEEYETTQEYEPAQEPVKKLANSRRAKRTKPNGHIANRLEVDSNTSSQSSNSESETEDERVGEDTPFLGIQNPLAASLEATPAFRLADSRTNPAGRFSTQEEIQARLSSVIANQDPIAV

SMILES	composite z-score [1]	composite z-score [2]	composite z-score [3]	composite z-score [4]	composite z-score [5]	composite z-score [6]	composite z-score [7]	z-score [8]	composite z-score [9]	composite z-score [10]
C=CC[C@]1(C(=O)NCCN2CCOCC2)N=C(c2ccc(OCCCO)cc2)O[C@H]1c1ccccc1N=[N+]=[N-]	1.13	0.562	0.178	0.32	0.832	1.56	1.14	1.98 (inactive)	1.08	0.176
C=C(C(=O)CC[C@@H](OC(=O)c1cccnc1)c1ccc(OCCO)cc1)C(C)C	-0.408	-0.294	-0.113	1.27	-0.121	0.739	1.06	-2.68 (inactive)	0.128	-0.0994
COC(=O)[C@@]1(Cc2ccc(F)cc2)[C@H]2c3cc(C(=O)N4CCCC4)n(Cc4ccc(Cl)c(C(F)(F)F)c4)c3C[C@H]2CN1C(=O)c1ccccc1	2	0.554	0.713	1.04	1.73	1.61	1.14	0.339 (inactive)	2.44	3.55
COC(=O)C(CC#Cc1ccc2c(c1)[C@]1(C(=O)N2)[C@H](C(=O)N2CCCCCCC2)[C@H]2C(=O)O[C@H](c3ccccc3)[C@H](c3ccccc3)N2[C@@H]1c1ccccc1OCCO)C(=O)OC	3.68	2.84	1.03	1.26	1.75	2.65	1.38	0.695 (inactive)	3.61	3.1
O=C1NC(=O)C2C1C=CC(C(O)c1cccs1)N2Nc1ccccn1 (stereo not given)	0.151	-0.133	0.0094	0.692	1.14	0.689	0.877	0.304 (inactive)	0.282	-0.188
CCCCCCC#C[Si](O[C@H](c1ccccc1)c1cn([C@H](C)c2ccccc2)nn1)(C(C)C)C(C)C	-0.0028	0.247	-0.083	0.291	0.315	0.114	-0.333	-0.532 (inactive)	-0.495	0.0147
O=C1C2C=CC(C(O)c3ccc(-c4ccccc4)s3)N(Nc3ccccc3F)C2C(=O)N1c1ccccc1 (stereo not given)	0.623	0.0116	0.0352	0.243	1.58	1.65	1.28	1.72 (inactive)	0.955	-0.0296
COc1ccc([Si](C)(C)[C@H]2[C@H](CC(=O)N3CCC[C@H]3CO)O[C@@]3(C(=O)N(Cc4cccc(N5CCC5=O)c4)c4ccccc43)[C@@H]2C)cc1	-0.226	0.149	0.0496	1	1.01	0.865	1.32	-4.15 (inactive)	0.774	-0.253
COCCOC(=O)N1C(=O)[C@@]2(c3cc(C#CCCO)ccc31)[C@H](C(=O)NC[C@H](O)c1ccccc1)[C@H]1C(=O)O[C@H](c3ccccc3)[C@H](c3ccccc3)N1[C@@H]2c1ccc(OCCO)cc1	0.664	0.271	-0.114	0.208	1.08	1.27	1.16	0.469 (inactive)	0.152	-0.11
O=C1C[C@@](C(=O)O)(c2ccc([N+](=O)[O-])cc2)[C@@H](c2ccc(CO)cc2I)N1CC12CC3CC(CC(C3)C1)C2	0.525	0.773	-0.124	0.14	1.41	1.48	0.843	-1.55 (inactive)	0.806	0.0497
NC(=O)[C@]1(Cc2ccccc2)N=C(c2ccc(OCCCO)cc2)O[C@@H]1c1ccccc1	0.207	-0.911	0.0121	0.161	1.15	1.59	1.12	-0.573 (inactive)	0.503	-0.214
[N-]=[N+]=Nc1ccccc1[C@@H]1OC(c2ccc(OCCCO)cc2)=N[C@]1(CCS(=O)(=O)c1ccccc1)C(=O)O	0.0639	0.459	0.079	0.839	1.57	1.53	0.862	3.39 (inactive)	0.912	0.151
Cc1ccccc1/C=C/C=O	-0.162	-0.623	-0.135	-0.0909	-1.09	-0.628	-0.631	0.258 (inactive)	-0.127	0.0957
CCCC[C@@H]1C[C@H]1[C@@H](NC(=O)c1ccccc1)c1ccc(-c2ccccc2)cc1	-0.138	0.535	0.0805	-0.0214	0.294	0.23	0.341	-1.76 (inactive)	0.442	-0.21
COc1c(C)cc(-c2cc3c(c(-c4ccccc4)n2)[Si](C(C)C)(C(C)C)O[C@H]3c2ccccc2)cc1C	-0.409	-0.103	-0.103	0.235	0.234	-0.0051	-0.438	0.361 (inactive)	0.291	0.0373
Cc1ccc(C(C)CC(O)C2C=CC3C(=O)NC(=O)C3N2Nc2ccccn2)o1 (stereo not given)	-0.0428	0.573	-0.0951	0.174	-0.0116	0.753	0.845	0.327 (inactive)	0.0821	-0.249
COc1ccccc1CN1C(=O)c2ccccc2[C@](Cc2ccccc2I)(C(=O)NCc2ccccc2)[C@@H]1c1ccc(CO)cc1	0.317	1.33	-0.0614	0.197	0.106	0.923	0.535	-1.13 (inactive)	0.182	0.154
COC(=O)[C@@]1(Cc2ccc(OC)cc2)[C@H]2c3cc(C(=O)N4CCCC4)n(CCN4CCOCC4)c3C[C@H]2CN1C(=O)c1ccccc1	2.56	0.553	1.01	1.47	1.59	2.23	1.37	0.877 (inactive)	2.71	3.48
O=C1C2C=CC(C(O)c3ccc(B(O)O)cc3)N(Nc3ccc([N+](=O)[O-])cc3)C2C(=O)N1c1ccccc1 (stereo not given)	-0.28	0.378	0.0121	0.84	1.46	1.56	1.05	0.663 (inactive)	1.25	-0.236
COCCOC(=O)N1C(=O)[C@@]2(c3ccccc31)[C@H](C(=O)N1CCCCCCC1)[C@H]1C(=O)O[C@H](c3ccccc3)[C@H](c3ccccc3)N1[C@@H]2c1ccccc1OCCO	3.82	1.77	0.679	0.684	1.3	1.84	1.38	-0.91 (inactive)	3.36	3.52
CC1(C)C(=O)C(c2ccccc2)=C2CN3C(=O)N(CCc4ccccc4)C(=O)C3(Cc3ccccc3)C=C21 (stereo not given)	0.0442	-0.219	-0.0465	0.235	1.63	0.328	0.949	0.586 (inactive)	1.15	-0.11
CCN(CC)c1ccc(N2CC=CC34O[C@@H]5C=CCCOC(=O)C5[C@H]3C(=O)N(CCCO)[C@@H]4C2=O)cc1 (stereo not given in full)	-0.0768	-0.288	-0.158	-0.332	-0.816	-0.613	-0.0612	-0.306 (inactive)	-0.177	-0.134
COc1ccc(C#Cc2ccc3c(c2)[C@]2(C(=O)N3)[C@H](c3ccc(OCCO)cc3)N3[C@H](c4ccccc4)[C@H](c4ccccc4)OC(=O)[C@H]3[C@@H]2C(=O)Nc2nc3ccccc3s2)cc1	0.244	0.664	-0.0167	0.71	1.07	2.24	1.13	3.55 (inactive)	0.667	-0.181
CN(C)CCCCCCNC(=O)[C@@H]1C[C@@H]2C(=O)NCC(=O)N2[C@@H]1c1cccc(OCCO)c1	-0.131	1.37	0.153	0.816	1.14	0.346	1.26	2.12 (inactive)	0.555	0.164
CCCC[C@H]1OB(O)C[C@H]2C1=C(COc1ccccc1)C[C@H]1C(=O)N(Cc3ccccc3)C(=O)[C@H]12	-0.331	-0.413	-0.0434	0.418	0.0238	0.117	1.07	0.132 (inactive)	-0.0344	0.0623
Cc1ccc(S[C@]2(C(=O)NCc3ccccc3)CC(=O)N(Cc3cc(C(F)(F)F)cc(C(F)(F)F)c3)[C@@H]2c2ccc(CO)cc2)cc1	-0.989	-0.779	-0.172	-0.596	-0.885	0.57	0.246	-0.588 (inactive)	-0.0847	-0.362
O=C1O[C@H](c2ccccc2)[C@H](c2ccccc2)N2[C@H]1[C@@H](C(=O)N1CCCCCCC1)[C@]1(C(=O)Nc3ccc(C#CC4=CCCCC4)cc31)[C@H]2c1ccc(O)cc1	3.8	2.87	1.05	1.46	1.84	2.87	1.54	0.805 (inactive)	3.41	2.58

Source: PubChem BioAssay
